Rango release inh = prevents RanGTP from dissociating the Rango-importin beta complex; 0.071% of 340,000 active; Biochemical FRET Rango-importin beta, RanGTP-induced dissociation; O95149+P62826; AID 540253; Potency, µM (highest dose often 46.1 µM), without a hit: top-dose activity change, negative = inhibition; calls by dose curve; note: % of control where 0% means no effect; nearly all actives have a fitted effect of over 45% in size
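Recombinant Rango FRET biosensor (EYFP–snurportin 1 IBB–cerulean CFP10) at 0.1 uM premixed with 0.25 uM importin beta in PBS, 1 mM DTT, 0.02% Tween-20, 0.1% BSA. Compound added 5 min; RanGTP-RCC1 (0.6 uM Ran, 2 mM GTP, 0.2 uM RCC1) then triggers release, read at 45 min.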
Rango-impB inh = Rango-importin beta binding inhibition; Q14974; Rango CFP/YFP FRET sensor + importin beta, 45 min; Potency, µM (titrated, usually from 92.2 µM), for inactives: top-dose inhibition of complex formation; 0.031% of 340,000 active; AID 540263; calls by dose curve;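 note: 0% = DMSO wells and 100% = buffer wells lacking importin beta; nearly all actives have a fitted effect of over 15% in size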
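FRET biosensor (snurportin 1 IBB flanked by EYFP and cerulean), 50 nM, with compound 5 min, then 0.125 microM importin beta in PBS, 1 mM DTT, 0.02% Tween-20, 0.1% BSA. CFP/YFP ratio read after 45 min at room temperature; pre-read flags interference.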
ELG1 repair inh = ELG1-dependent DNA repair inhibition; HEK293T ELG1-luciferase reporter, luminescence, 16 h; DNA damage induced by 5-fluorouridine; Potency, µM (top dose mostly 46.1 µM), for inactives: at the top dose activity change, negative = inhibition, actives largely listed as inhibitors; 2.3% of 330,000 active; AID 504467; note: % is set by controls: 0 for no effect and ±100 for the full control effect; nearly all actives have a fitted effect of over 55% in size
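Step one: seed 2,000 cells per well. Step two: pin-transfer compound or DMSO alongside 5-fluorouridine. Step three: incubate 16 hr, 37 °C, 5% CO2. Step four: add ONE-Glo, wait 30 min, read luminescence.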
PKM2 act = increases activity of human pyruvate kinase M2; purified PKM2, Kinase-Glo ATP luminescence, activation; response scale: 0% is enzyme alone, no compound; Potency, µM (top dose mostly 57.5 µM), inactives show top-dose activation, most hits filed as activators; 0.34% of 260,000 active; AID 1631; note: % is set by controls: 0 for no effect and ±100 for the full control effect; nearly all actives have a fitted effect of over 55% in size
Target sequence (P14618 whole entry, looked up): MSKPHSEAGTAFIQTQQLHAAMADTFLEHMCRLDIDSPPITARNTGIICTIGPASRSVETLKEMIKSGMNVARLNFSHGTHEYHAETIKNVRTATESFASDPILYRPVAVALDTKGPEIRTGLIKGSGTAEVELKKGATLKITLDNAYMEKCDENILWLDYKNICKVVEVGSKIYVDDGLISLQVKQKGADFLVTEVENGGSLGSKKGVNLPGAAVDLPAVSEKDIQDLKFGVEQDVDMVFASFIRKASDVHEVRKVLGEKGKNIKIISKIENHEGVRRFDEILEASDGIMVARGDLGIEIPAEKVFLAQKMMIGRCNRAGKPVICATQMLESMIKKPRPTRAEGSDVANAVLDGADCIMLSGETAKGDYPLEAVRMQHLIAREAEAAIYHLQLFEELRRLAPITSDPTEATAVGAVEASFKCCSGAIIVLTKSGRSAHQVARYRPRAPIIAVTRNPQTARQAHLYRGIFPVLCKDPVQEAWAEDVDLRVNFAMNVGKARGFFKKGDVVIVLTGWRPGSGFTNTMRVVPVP
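Purified hPK-M2 (>95% pure) converted ADP (0.1 mM final) to ATP with 0.5 mM PEP in 50 mM imidazole pH7.2, KCl, MgCl2, Tween 20, BSA; 1 h at room temperature. ATP detected by Kinase-Glo luminescence.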
Tb PFK inh = inhibitors of T. brucei phosphofructokinase | O15648 | AID 485367 | 0.17% of 330,000 active | T. brucei PFK, ADP-Glo luminescence | Potency, µM (series often up to 57.5 µM), for the others: at the top dose activity, negative = inhibition, usual class: inhibitors;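 note: 0% = uninhibited 1x PFK enzyme wells and -100% = no-enzyme wells; nearly all actives have a fitted effect of over 60% in size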
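In TEA buffer at pH 8.0 with 5 mM MgCl2, enzyme (1.25 nM) converted F6P (0.5 mM) and ATP (0.1 mM) for 45 min at room temperature. ADP product was read by luciferase luminescence.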
PGK inhibitor = inhibitors of T. brucei phosphoglycerate kinase. P07378. PGK/GAPDH coupled, Kinase-Glo luminescence, 60 min. Potency, µM (highest dose often 57.5 µM), without a hit: at the top dose activity change, negative = inhibition, usual class: inhibitors. 0.043% of 380,000 active. AID 602233; note: % is set by controls: 0 for no effect and ±100 for the full control effect; nearly all actives have a fitted effect of over 60% in size
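Recombinant glycosomal PGK reaction used 1,3-bisphosphoglycerate generated in-well by GAPDH (100nM final) in 100mM TEA pH 7.6, 5mM MgCl2, 0.01% Tween-20. After 60 minutes at room temperature, ATP was read by Kinase-Glo Plus luminescence end-point.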
* = called active by the depositor. An excerpt weighted towards active compounds, which were near 2.4% of everything screened. Unless noted, calls come from the whole dose curve; as a rule, active = well fitted curve in the direction sought with a large enough effect; inconclusive = small, poorly fitted or top-dose-only effect, or another doubt; inactive = no such curve, though single readings can be large; an effect the other way counts as inactive or inconclusive. Potency is the fitted concentration of half-maximal effect.

`CCOC(=O)C1CCN(C(c2cccnc2)c2c(NC(=O)c3ccco3)sc(C)c2C)CC1` (stereo not drawn) gave Rango release inh 20.9%, Rango-impB inh -0.7%, ELG1 repair inh 14.6µM*, PKM2 act 4.7%, Tb PFK inh -0.2% and PGK inhibitor 4.6%.
`O=C1CN(C(=O)COC(=O)c2c(F)cccc2Cl)c2ccccc2N1` gave Rango release inh 6.6%, Rango-impB inh -1.6%, ELG1 repair inh 4.2%, Tb PFK inh -2.1% and PGK inhibitor -8.9%.
CCc1cc2ccc(OC)cc2nc1SCC(=O)NNC(=O)c1ccco1 was read as Rango release inh -0.2%, Rango-impB inh 2.0%, ELG1 repair inh -13.6%, PKM2 act -6.3%, Tb PFK inh -5.0% and PGK inhibitor -9.8%.
Screening CCOc1ccc(CCNC(=O)c2ccc(Cl)c(S(=O)(=O)N3CCOCC3)c2)cc1OCC returned Rango release inh -15.6%, Rango-impB inh 3.8%, ELG1 repair inh 16.4µM*, Tb PFK inh -5.4% and PGK inhibitor -8.6%.
CC(=O)c1nn(-c2ccc(Cl)cc2)c(=O)[nH]c1=O was read as Rango release inh -7.8%, Rango-impB inh 0.1%, ELG1 repair inh 4.5%, Tb PFK inh 1.0% and PGK inhibitor -0.9%.
For Cc1noc(C)c1S(=O)(=O)N1CCCC(C(=O)N2CCN(C3CCCCC3)CC2)C1 (stereo not drawn) the results were Rango release inh -1.1%, Rango-impB inh -1.1%, ELG1 repair inh -1.4%, PKM2 act -4.4%, Tb PFK inh -3.1% and PGK inhibitor -1.0%.
Screening COc1ccc(-c2ccc(SCC(=O)N3c4ccccc4CC3C)nn2)cc1OC (stereo not drawn) returned Rango release inh -3.5%, Rango-impB inh 1.3%, ELG1 repair inh 16.4µM*, PKM2 act 9.9% and Tb PFK inh 0.6%.
For Nc1ccccc1SC1CC(=O)N(Cc2ccccc2)C1=O (stereo not drawn) the results were Rango release inh 8.3%, Rango-impB inh -1.3%, ELG1 repair inh 4.5%, PKM2 act 2.5%, Tb PFK inh -5.4% and PGK inhibitor -2.2%.
COC(=O)c1cc(=O)n(CCc2ccc(OC)c(OC)c2)c(=Nc2ccc(F)c(Cl)c2)s1 was read as Rango release inh 1.6%, Rango-impB inh 0.5%, ELG1 repair inh 14.6µM*, PKM2 act -6.9%, Tb PFK inh 0.1% and PGK inhibitor -5.3%.
O=C(NNC(=O)c1csc(N2CCOCC2)n1)c1cccnc1 was read as Rango release inh 8.5%, Rango-impB inh -3.4%, ELG1 repair inh 18.1%, Tb PFK inh 3.9% and PGK inhibitor 4.8%.
COc1ccc(S(=O)(=O)Cc2ccc(C(=O)NCc3ccccc3)o2)cc1 was read as Rango release inh inconclusive, Rango-impB inh -2.8%, ELG1 repair inh 0.1%, Tb PFK inh -1.9% and PGK inhibitor -0.1%.
Screening CC1=CC(=C2C=CC(=O)C=C2)C=C(C)N1C returned ELG1 repair inh 0.0%, PKM2 act -11.5% and Tb PFK inh -9.4%.
`C=C1SC(Nc2c(C)cccc2C)=NC12CCCCC2` gave Rango release inh -13.6%, Rango-impB inh -2.6%, ELG1 repair inh -1.0%, PKM2 act -2.6%, Tb PFK inh 3.3% and PGK inhibitor inactive.
COC(=O)c1[nH]c2cc(OC)c(OC)cc2c1NC(=O)CN1CCN(Cc2ccccc2)CC1 was read as ELG1 repair inh 1.58µM*, PKM2 act -2.1% and Tb PFK inh 3.1%.
COc1cc(/C=N/NC(=O)c2ccoc2C)cc(OC)c1OC was read as Rango release inh 11.7%, Rango-impB inh -8.9% and PGK inhibitor -9.8%.
For O=C(CCCN1C(=O)/C(=C/c2ccccc2OC(F)F)SC1=S)Nc1cccnc1 the results were Rango release inh -4.0%, Rango-impB inh -0.4%, ELG1 repair inh 20.6µM*, Tb PFK inh 2.4% and PGK inhibitor -8.7%.
`COc1ccc2nc(NC(=O)C3CCCN3S(=O)(=O)c3ccc(C)cc3)sc2c1` (stereo not drawn) gave Rango release inh -17.8%, Rango-impB inh -0.9%, ELG1 repair inh 23.1µM*, PKM2 act -4.6%, Tb PFK inh 2.0% and PGK inhibitor -4.8%.
COc1ccc(-c2cc(-c3cccs3)nc(OC)c2C#N)cc1OC was read as Rango release inh 0.7%, Rango-impB inh 0.3%, ELG1 repair inh 18.4µM*, PKM2 act 0.0%, Tb PFK inh 0.0% and PGK inhibitor -1.2%.
`COc1ccc(C(=O)CC(Nc2ccc([N+](=O)[O-])cc2)c2ccc(Cl)cc2)cc1` (stereo not drawn) gave Rango release inh 3.2%, Rango-impB inh -4.9%, ELG1 repair inh 16.4µM*, PKM2 act 11.7%, Tb PFK inh 5.3% and PGK inhibitor -1.7%.
For COCCN(Cc1nc2ccccc2c(=O)[nH]1)C(=O)COc1ccccc1-c1ccccc1 the results were Rango release inh 18.7%, Rango-impB inh -10.7%, ELG1 repair inh inconclusive, Tb PFK inh -5.4% and PGK inhibitor -5.4%.
Screening c1ccc2c(c1)ccn2CCCN1CCCCC1 returned Rango release inh -10.0%, Rango-impB inh -0.4% and PGK inhibitor -0.7%.
`CCOC(=O)c1c(C)nc2sc3c(=O)[nH]cnc3c2c1-c1ccc(OC)cc1` gave Rango release inh -7.0%, Rango-impB inh -4.2%, ELG1 repair inh 20.6µM*, PKM2 act -0.2%, Tb PFK inh 0.1% and PGK inhibitor -12.6%.
Cc1cc2c(cc1S(=O)(=O)Nc1cccc(F)c1)n(C)c(=O)c(=O)n2C was read as Rango release inh 0.1%, Rango-impB inh 2.4%, ELG1 repair inh -0.5%, PKM2 act 2µM*, Tb PFK inh 0.4% and PGK inhibitor -9.2%.
`CC(=O)CSc1nc2ccc(Nc3nc(N4CCOCC4)nc(N4CCOCC4)n3)cc2s1` gave Rango release inh 15.5%, Rango-impB inh 3.2%, ELG1 repair inh inconclusive, PKM2 act 10.5%, Tb PFK inh -6.9% and PGK inhibitor -7.2%.
For Cc1cn(-c2ccccc2)c(C)c1/C=N\Nc1nc(N2CCOCC2)nc(N2CCOCC2)n1 the results were Rango release inh 3.4%, Rango-impB inh 5.4%, ELG1 repair inh 8.2µM*, PKM2 act -7.9%, Tb PFK inh 1.9% and PGK inhibitor -2.3%.
For COc1ccc(N2CCN(C(=O)CC(C)S(=O)(=O)c3ccc4c(c3)NC(=O)CO4)CC2)cc1 (stereo not drawn) the results were Rango release inh 3.2%, Rango-impB inh -0.4%, ELG1 repair inh 13µM*, Tb PFK inh -1.3% and PGK inhibitor 13.0%.

Source: PubChem
